About 1,200 (0.86%) of roughly 140,000 compounds were called active. The entries come from a sample that favours actives as a whole. Unmarked numbers belong to inactive results. Rule as the data show it: active = activity change below about -25%; inactive = the rest.

The values below come from PubChem BioAssay AID1645851 (National Center for Advancing Translational Sciences (NCATS), 2021).
% is scaled to controls: 0 for no effect and ±100 for the full control effect.

Sequence of Inositol hexakisphosphate kinase 1 (Homo sapiens) (Q92551 whole entry, looked up): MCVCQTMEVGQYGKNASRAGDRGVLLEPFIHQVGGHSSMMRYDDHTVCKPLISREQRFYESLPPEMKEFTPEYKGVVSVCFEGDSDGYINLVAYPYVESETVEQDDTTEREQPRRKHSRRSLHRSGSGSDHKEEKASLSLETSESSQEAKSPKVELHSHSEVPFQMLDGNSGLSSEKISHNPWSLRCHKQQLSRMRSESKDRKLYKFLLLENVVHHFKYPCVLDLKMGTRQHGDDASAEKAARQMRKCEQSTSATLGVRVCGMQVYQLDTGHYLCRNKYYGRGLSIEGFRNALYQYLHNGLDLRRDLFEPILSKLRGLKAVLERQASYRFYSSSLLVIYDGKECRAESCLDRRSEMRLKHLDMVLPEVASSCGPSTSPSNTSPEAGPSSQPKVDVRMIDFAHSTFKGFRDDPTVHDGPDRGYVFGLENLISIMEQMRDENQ

This assay addresses Inositol hexakisphosphate kinase 1 (Homo sapiens) (UniProt Q92551). In words: Primary qHTS assay for small molecule inhibitors of Inositol hexaphosphate kinase 1 (IP6K1). Also: series mostly up to about 58 µM. The conditions noted are these: ADP-Glo luminescence, 2 h, active compounds read low. Put shortly:
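ADP-Glo luminescence measures ADP made by human IP6K1 during a 2 h RT reaction with ATP/IP6 (mix at 1.3 mM/130 uM); top library doses 57.5 and 19.1 uM final.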
Turning to `C#C[C@]1(O)CC[C@H]2[C@@H]3CCC4=CC(=O)CC[C@@H]4[C@H]3CC[C@@]21CC`, the activity change was 3.56%. In the case of `O=Cc1cccc(-c2cc(F)cc(F)c2)c1`, the activity change is -5.81%. Then `COc1ccc(-c2nc(CCNC(=O)c3ccc(Br)o3)cs2)cc1`, with -32.8% (active); and `Cc1ccccc1N1CCCN(Cc2nc(-c3ccccn3)no2)CC1`, with -0.56%; and `COC(=O)c1ccc(NC(=O)CCc2c(C)nc3c(c(C)nn3-c3ccc(C)cc3)c2C)cc1`, with 33%.

On to `COc1ccccc1NC(=O)C1=C(C)Nc2ncnn2C1c1sccc1C` (stereo not drawn), for which the activity change is -0.661%. Regarding `Cc1cc(C)cc(N2CCC(NS(=O)(=O)c3cn(C)c(C)n3)C2=O)c1` (stereo not drawn), the activity change is -1.58%. Then `O=c1cc(-c2cccnc2)oc2c(-c3ccccc3O)nccc12`, with -32.5% (active). The result for `Cn1nc(C2CCCN(C(=O)NCc3ccccc3)C2)n(Cc2ccccc2)c1=O` (stereo not drawn) reads -4.56%; that for `CN(C)c1ccc(CN(C)C2CCc3ccccc3C2)cc1` (stereo not drawn), -16.7%; that for `Cc1ccc(SCC(=O)Nc2ccc3oc(-c4ccccc4C)nc3c2)cc1`, 18.6%. On to `CCOC(=O)c1scc(-c2ccccc2)c1S(=O)(=O)Nc1ccccc1F`, for which the activity change is -14.6%. With `CC[C@@]1(C(=O)O)C[C@H](C(=O)N(C)CC(=O)O)[C@H](c2ccc(OC)cc2)N1C`, the activity change was 9.58%. With `COc1ccc(NC(=O)N2CCC(CC(=O)NCc3ccccc3)C2)cc1OC` (stereo not drawn), the activity change is -12.4%. The result for `O=C(Nc1cccnc1)[C@@H]1C[C@@H](c2ccc(F)cc2)N([S+](=O)([O-])c2ccccc2)C1` reads 19.9%; that for `C[C@H]1[C@@H]2[C@@H](O)C([C@H](C)C(=O)NC3CCCC3)CC[C@@]2(C)CC[C@@H]1NC(=O)c1ccc(C#N)cc1` (stereo partly drawn), 8.22%. The result for `CCCS(=O)(=O)N1CCC(N2CC(OCCOC)C23CCCCC3)CC1` (stereo not drawn) reads -5.2%; that for `COc1ccc(-n2nc(C3CCN(Cc4ccccn4)CC3)[nH]c2=O)cc1`, 7.19%.

As for `C=CCCC(=O)N1CCC2(CCCN(Cc3cccc(F)c3F)C2=O)C1` (stereo not drawn), the activity change is -2.13%. Then `O=C(c1nc(-c2cccnc2)c2cnccn12)N1CCN(c2ncccn2)CC1`, with 8.68%; and `CCOC(=O)c1ccc(NC(=O)CCS(=O)(=O)c2ccc(C)cc2)cc1`, with -30% (active). Regarding `COc1ccccc1NC(=O)c1cc(S(=O)(=O)NCCc2ccccc2)ccc1F`, the activity change is 14.4%.

For the compound `O=c1ncn(Cc2ccccc2)c2ccc(-c3ccoc3)nc12`, the activity change is -29% (active). In the case of `CCc1ccc(CN(C)C(=O)c2ccc3oc(-c4cccc(F)c4)nc3c2)nc1`, the activity change is 12.9%. Turning to `CN(C)C(=O)c1ccc2oc(-c3ccnc(Cl)c3)nc2c1`, the activity change was -35.6% (active). Then `CCN(Cc1ccccc1)C(=O)CCc1ccc2c(c1)CN(C(=O)NC(C)C)CCO2`, with -13.8%. Then `COc1ccc(C2Cn3nnc(C(=O)N4CCC(C(=O)NCc5ccc(C)cc5)CC4)c3CO2)cc1` (stereo not drawn), with -5.17%. On to `O=C(NCc1ccc2c(c1)OCO2)C1CCCN(Cc2cccc(-c3cccs3)c2)C1` (stereo not drawn), for which the activity change is -3.87%. Then `COc1cc(NC(=O)Nc2cccc(CNC(=O)O[C@H]3CCOC3)c2)ccc1-c1cnco1`, with -31.9% (active); and `Cc1cc(N2CCC3(CC2)CC(c2ccccc2)C(=O)N3C)ncn1` (stereo not drawn), with 10.4%; and `CCOC(=O)c1ccc(NC(=O)CSc2nc3c([nH]c4ccccc43)c(=O)n2C)cc1`, with 32.9%. Then `CCOC(=O)c1cc2c(=O)n3ccccc3nc2n(CC2CCCO2)c1=NC(=O)c1ccc(C(C)(C)C)cc1` (stereo not drawn), with -2.99%; and `COc1ccc(C2Cn3nnc(C(=O)N4CCN(C(=O)c5ccc(C)cc5C)CC4)c3CO2)cc1` (stereo not drawn), with -25.2% (active). Regarding `Cc1ccc(NC(=O)c2nc(S(=O)(=O)Cc3cccc(C)c3)ncc2Cl)cc1`, the activity change was -17.5%. For the compound `Cn1ncc2c(C(=O)N3CCN(c4ncccn4)CC3)cc(-c3ccc(C(F)(F)F)cc3)nc21`, the activity change was 2.25%.

Consider `CC(O)CNC(=O)c1ccc(-c2ncc3cnc(C4=CCOCC4)cn23)cc1` (stereo not drawn), for which the activity change is -10.8%. Turning to `O=C(CN1C(=O)c2cccnc2Oc2ccc(Cl)cc21)NCCc1ccccc1`, the activity change is -2.8%. The result for `COc1ccccc1-c1cc(-c2cn[nH]c2)c2onc(C)c2n1` reads -25.3% (active).

In the case of `O=C(c1ccccc1)N1CCNc2cnc(Nc3cccc(C(F)(F)F)c3)nc2C1`, the activity change was 4.76%. Turning to `O=C(NC1CCN(c2nccc(Nc3ccccc3Cl)n2)CC1)c1ccccn1`, the activity change was 0.678%. The result for `COc1ccccc1N1CCN(S(=O)(=O)CCNC(=O)COc2ccc(F)cc2)CC1` reads -44.5% (active); that for `COc1ccc(OCC2CN(Cc3cccc(F)c3)[S+](=O)([O-])c3cccnc3O2)cc1` (stereo not drawn), 0.413%. For the compound `CCOc1ccccc1CNC(=O)C1CCCN(S(=O)(=O)c2ccc3c(ccn3C)c2)C1` (stereo not drawn), the activity change is -3.08%. Consider `CCOc1ccccc1C(=O)N1CCC(Oc2ncccc2C(=O)N(C)C)C1` (stereo not drawn), for which the activity change is 17.8%. Take `Cc1ccccc1C(=O)N1CCCC(C(=O)N2CCC(N3CCOC3=O)CC2)C1` (stereo not drawn): the activity change is -1.11%. Turning to `COc1ccc(N2CC(c3noc(-c4cc(OC)c(OC)c(OC)c4)n3)CC2=O)cc1` (stereo not drawn), the activity change is 12.4%.

As to `CC(C)(C)OC(=O)N1CCC(c2c(C(=O)NCc3ccccn3)cnn2-c2ccc(F)cc2)CC1`, the activity change is -1.08%. The result for `CN(C)C[C@@H]1CN(c2ccncn2)C[C@H]1NC(=O)c1cc(C2CC2)[nH]n1` reads 3.23%; that for `CC1=C[C@@H](CNC(C)C)[C@H](C(C)C)C[C@H]1Cc1nnc(-c2ccc(N(C)C)cc2)o1`, -0.243%. The result for `O=c1c2ccccc2n(Cc2cccc(Cl)c2)c(=O)n1Cc1ccccc1` reads -26% (active); that for `CC(C)Cn1c(=O)c(C(=O)NCc2ccc(F)cc2)nc2cccnc21`, 8.42%; that for `COc1ccccc1-c1ccc(CN2CCC(NC(=O)c3ccncc3)C2)cc1` (stereo not drawn), 24.3%. The result for `O=C(NCCc1ccccc1F)c1ccc2nnc(-c3ccc(F)cc3)n2c1` reads 1.1%; that for `CO[C@H]1C=CO[C@@]2(C)Oc3c(C)c(O)c4c(O)c(c(/C=N/N5CCN(C)CC5)c(O)c4c3C2=O)NC(=O)/C(C)=C\C=C[C@H](C)[C@H](O)[C@@H](C)[C@@H](O)[C@@H](C)[C@H](OC(C)=O)[C@@H]1C`, -33.1% (active). On to `CC1=C(C(=O)N(C)C)C(c2ccc(Cl)cc2)N2C(CC(=O)NC(C)c3ccccc3)=CSC2=N1` (stereo not drawn), for which the activity change is 33.5%. The result for `CCOC(=O)c1ccc(NC(=O)c2csc3c2CCCCC3)cc1` reads 3.62%; that for `CCOc1ccccc1NC(=O)C1CCCN(S(=O)(=O)c2cn(C)cn2)C1` (stereo not drawn), -25.5% (active); that for `CCOC(=O)c1ccc(NC(=O)c2c(NCc3cccc(OC)c3)sc3c2CCC3)cc1`, 8.31%. The result for `O=C1CCC2(C(=O)NCCCN3CCCC3)CCC=C2N1C1CCCC1` (stereo not drawn) reads 9.28%; that for `CN1C(=O)CC(c2ccccc2)C1=O` (stereo not drawn), 10.2%. On to `COc1ccc(-c2onc(C)c2C)cc1S(=O)(=O)NCCc1ccccc1`, for which the activity change was 17.3%. Then `CC1=C(C(=O)Nc2ccccc2Cl)C(c2cccs2)n2ncnc2N1` (stereo not drawn), with -26.4% (active); and `O=[S+]([O-])(c1ccccc1)N1CC2(COCCN(Cc3cc(F)ccc3F)C2)C1`, with 8.88%; and `CCOc1ccccc1NC(=O)C1=C(C)Nc2ncnn2C1c1ccc(NC(C)=O)cc1` (stereo not drawn), with -19.2%. Regarding `COc1ccc(C2Cn3nnc(C(=O)N4CCN(C(=O)c5cccc(Cl)c5)CC4)c3CO2)cc1` (stereo not drawn), the activity change was 2.61%. Turning to `COc1ccc(-c2nn(CC(=O)Nc3ccccc3F)c3c2cnc2ccc(F)cc23)cc1`, the activity change is 6.83%. For the compound `CCn1c2ccccc2c2cc(CN3CCN(Cc4cccc(Cl)c4)CC3)ccc21`, the activity change was -4.05%. The result for `CCOc1cccc2c1N[C@@H](c1ccc(C(=O)O)cc1)[C@H]1CC=C[C@@H]21` reads -85.5% (active); that for `CC(=O)Nc1cccc(C(=O)N2CCCN(c3cc(-c4ccc(Br)cc4)[nH]n3)CC2)c1`, -10.1%; that for `Cc1ccc2c(c1)N(CC(=O)NCCc1ccc(Cl)cc1)C(=O)c1cccnc1O2`, -4.44%. The result for `COCCNC(=O)c1cc(-c2cccc(Cl)c2)on1` reads -0.0295%. For the compound `Cc1cc(C(=O)N2CCC3(CCCNC3=O)C2)ccc1N1CCOCC1` (stereo not drawn), the activity change was 11%. The result for `CC1(c2ccccc2)N(Cc2ccccc2F)C(=O)OC12CCN(Cc1cccc(O)c1)CC2` (stereo not drawn) reads -6.41%; that for `CC(C)CCNC(=O)c1cnc2c(c1)N(Cc1ccccc1)CCC2`, 3.22%. Then `N#Cc1ccc(C(=O)Nc2ccc([C@H]3OCC(=O)N(Cc4cccnc4)[C@@H]3CO)cc2)cc1`, with -3.68%; and `Cc1ccc(-c2cc(C(=O)Oc3ccccc3Cl)no2)cc1C`, with -29.7% (active).

Turning to `CC1(C)[C@H](Cc2cc(CC3CCCCC3)on2)C[C@@H]1NC(=O)C1CCC1`, the activity change is -13.8%. Turning to `O=C(NCc1ccco1)C1c2ccccc2C(=O)N(C2CCCC2)C12CCCCC2` (stereo not drawn), the activity change was -8.07%.
